# Experimental data as given in PubChem BioAssay (NCI).
# The panel holds about 83,000 compounds, 20% with a hit somewhere; the sample as a whole holds those more often.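 Results are percent growth after 48 hours of single-concentration exposure. 100 means growth as in untreated cells, lower positive values show inhibition; negative values down to -100 show cell death.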 Values without a mark were called inactive. Calls of active or inactive are those of the source. Rule for the calls: active = growth percent below 10; inactive = the rest.
# System: HL-60(TB) leukemia
# Test: NCI-60 one-dose screen, 48 h (100 = growth as untreated, 0 = no growth, -100 = all killed)
# Conditions: 10 µM unless noted
row,Compound,growth
1,CN1CCN=C1c1ccc(NC(=O)c2ccc(C(=O)Nc3ccc(C4=NCCN4C)cc3)cc2)cc1,91.2%
2,c1ccc2c3c([nH]c2c1)C(c1ccc(C2NCCc4c2[nH]c2ccccc42)cc1)NCC3 (stereo not given),-63.2% (active)
3,C=CCc1cc(OC)c(OC)c(OC)c1,78.7%
4,Clc1nc2ccccc2nc1CI,93.8%
5,CCCCCCNc1nc(NCCCCCC)c2[nH]c(NCCCCCC)nc2n1,-60.2% (active)
6,O=C(Nc1ccc(-n2ccc3c(NC(=O)c4ccccc4)ncnc32)cc1)c1cccc(C(F)(F)F)c1,43.9%
7,CCCCCCCCCCCCCCCCCCSC(=N)N,46%
8,CCC(=O)Oc1c(C)cc(O)c2ccccc12,68.8%
9,NC(CC(N)C(=O)O)C(=O)O (stereo not given),110%
10,Oc1c(CN2CCCC2)cc(CSCc2ccccc2)c2cccnc12,-23.7% (active)
11,N#Cc1nc(-c2ccc(F)cc2)oc1S(=O)(=O)N1CCN(c2ccc(F)cc2)CC1,52.3%
12,CS(=O)(=O)Nc1cc(-c2cc3ncc(C#N)c(Nc4ccc(Oc5ccccc5)c(Cl)c4)c3s2)cnc1Cl,64.6%
13,CCCCCc1c(C)[nH]c(/C=C2\N=C(c3ccc[nH]3)C=C2Oc2ccccc2)c1C,-49.6% [100 µM] (active)
14,C=C(CN1CC=CCC1)[C@@H]1CC[C@]2(CO)CC[C@]3(C)[C@H](CC[C@@H]4[C@@]5(C)CC[C@H](O)C(C)(C)[C@@H]5CC[C@]43C)[C@@H]12,99.9%
15,Nc1nonc1-c1nc2ccccc2n1CC(=O)Nc1ccc2c(c1)COC2=O,100%
16,Cc1ccc(C(=Nc2ccccc2)N=P(c2ccccc2)(c2ccccc2)c2ccccc2)cc1,-4.41% (active)
17,CCOC(=O)c1c(C)nc(C)c(C(=O)OCC)c1-c1cccnc1,61.1%
18,CCOC(=O)C1=C(COCCN)NC(C)=C(C(=O)OC)C1c1ccccc1Cl (stereo not given),95.5%
19,N#CC1=C(N)Oc2c(sc3c(F)cccc23)C1c1ccc([N+](=O)[O-])cc1 (stereo not given),-7.41% (active)
20,COC(=O)C1CCCN1C(=O)[C@@H]1CCCN1C(=O)[C@H](Cc1c[nH]c2ccccc12)NC(=S)Nc1cc(C(F)(F)F)cc(C(F)(F)F)c1 (stereo not given in full),-43.8% (active)

row,Compound,growth
1,CC(=O)OC(C)c1cccc(C#N)c1 (stereo not given),105%
2,Cc1oc2c(c1C(=O)N1CC[C@@H](N)C1)C(=O)c1c(c(O)c3ccccc3c1O)C2=O,-22.8% (active)
3,COc1ccc(/C=C(\C#N)c2cc3ccccc3n2C)cc1,0.415% (active)
4,COc1cccc(C2CC(=O)Nc3cc4c(cc32)OCO4)c1OC (stereo not given),93.7%
5,Cc1ccc(NC2CC(=O)N(c3c(C)cc(C)cc3C)C2=O)c(C)c1 (stereo not given),102%
6,CN1CCC(OC2c3ccccc3CCc3ccccc32)CC1,99.1%
7,Fc1ccc(Nc2ncnc3ccc(-c4cn[nH]c4)cc23)cc1Cl,83.7%
8,CC(C)[C@@]12C[C@@H](OC(=O)[C@H]3CO3)[C@@](C)(O1)[C@@H]1CC[C@@H](C)[C@H]1[C@@H]2OC(=O)/C=C/c1ccccc1,67%
9,Cc1ccc2c(=O)cc(C(=O)Nc3sc4c(c3C(=O)NCc3cccnc3)CCCC4)oc2c1C,88.3%
10,Cc1nc2ccccc2c(/C=C/c2ccc(Cl)cc2)c1C(=O)/C=C/c1cccs1,59.5%
11,CC(=O)Oc1csc(N(C(C)=O)c2cc(C(=O)O)cc(C(=O)O)c2)n1,113%
12,C=CC1=C(C(=O)O)N2C(=O)[C@@H](NC(=O)/C(=N\O)c3csc(N)n3)[C@H]2SC1 (stereo in doubt),118%
13,O=C1/C(=C/c2ccc3c(c2)OCO3)SC(=S)N1CCc1ccc(O)cc1,90.9%
14,CC(=O)O[C@H]1CC[C@]2(C)[C@H]3CC=C4[C@@H]5[C@H](C)[C@@H](C)CC[C@]5(C(=O)NCCNCCNCCN)CC[C@@]4(C)[C@]3(C)CC[C@H]2C1(C)C,81.6%
15,COc1ccc2c(c1)[nH]c(=O)c1c3cc(C)c(C)cc3cn21,-14.8% (active)
16,O=C(CCc1nc(-c2cccc(Cl)c2)no1)Nc1ccccn1,102%
17,N#Cc1c(-c2ccccc2)cc(-c2ccccc2)n(CCCC(=O)O)c1=O,103%
18,Nc1ncnc2[nH]ncc12,3.02% (active)
19,O=C(O)C1CCC(=O)N1C(=O)OCc1ccccc1 (stereo not given),84.1%
20,O=C1OCC2=C1C(c1ccc(Cl)c(Cl)c1)c1cc3c(cc1N2CCO)CCC3 (stereo not given),-13.1% (active)
